In PubChem BioAssay (NCI):
This is part of a sample that, as a whole, favours compounds with a hit. Of some 83,000 tested, about 20% had one in any assay.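 Negative percent growth values reflect cell death: -40 means 40% of the cells present at the start died, and -100 means all died.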 Unmarked numbers belong to inactive results. Activity calls are given as the source filed them. Rule for the calls: active = growth percent below 10; inactive = the rest.

What follows are compounds tested on HL-60(TB) leukemia (assay: NCI-60 one-dose screen, 48 h (100 = growth as untreated, 0 = no growth, -100 = all killed)). Conditions: 10 µM unless noted.
With `Cc1cccc(-c2nc(Nc3ccc(C)c(S(N)(=O)=O)c3)c3ccccc3n2)c1` the growth was 26%. For `O=C(N/N=C/c1occc1Br)c1[nH]c2ccc(Br)cc2c1-c1ccccc1`, the growth was -34.2% (active). `N#Cc1cc(-c2ccc3ncnc(N4CCc5cc(F)c(Cl)cc54)c3c2)cnc1N` gave a growth of 36.1%. `N#CCc1nnc(NC(=O)c2ccc(-n3c(=O)[nH]c4ccccc4c3=O)cc2)s1` gave a growth of 86%. Compound `COCOc1cc2c(=O)c(C)c(C(=O)N[C@@H](Cc3ccccc3)C(O)C(=O)NCc3ccccc3)oc2cc1OC` (stereo not given in full) has a growth of 99.2%. Work on `Cc1cc(=O)oc2cc(OCCCCOc3ccc(/C=C/C(=O)Nc4cccc(Cl)c4)cc3)ccc12` yielded a growth of 97.3%. `Cc1ccc2nc(COc3ccc(C(=O)NNC(=S)NC(=O)c4ccccc4)cc3)[nH]c2c1` gave a growth of 70.7%. `Cc1ccc(S(=O)(=O)c2nc(S(=O)(=O)c3ccc(C)cc3)c(N3CCC(O)CC3)s2)cc1` gave a growth of 35.5%. With `CC(=O)Nc1ccc(-c2cn(-c3cccc(C(=O)Nc4cc(CN5CCOCC5)cc(C(F)(F)F)c4)c3)nn2)cn1` the growth was -54.3% (active). For `[2H]C([2H])([2H])Oc1ccc2ncc(C#Cc3cncc(C(=O)Nc4ccc(CN5CCN(C)CC5)c(C(F)(F)F)c4)c3)n2n1`, the growth was -60.4% (active). Compound `Cc1ccc2c(N)c(C(=O)Nc3ccc(OC(F)(F)F)cc3)sc2n1` has a growth of 61.6%. `N#Cc1c(NC(=O)c2ccc(C(F)(F)F)cc2C(F)(F)F)sc2c1CCC(=O)C2` was tested, and the growth was -24% (active). In the case of `COc1ccc(-c2nc3ccc(-c4nnc(SCC(=O)Nc5ccc(/C(C)=N\O)cc5)o4)cc3[nH]2)cc1`, the growth is reported as 77.6%. With `O=C(COc1ccc(NC(=O)Nc2ccc(Cl)c(Cl)c2)cc1)N=Nc1c(O)[nH]c2ccccc12` the growth was 40.1%. `O=C(CSc1nc2sc3c(c2c(=O)n1-c1ccc(Cl)cc1)CCCC3)NNC(=O)c1ccc(F)cc1` was tested, and the growth was 109%. `CCCn1c(NC(=O)c2cccc(C(N)=O)c2)nc2cc(CN3CCCCC3)ccc21` gave a growth of 91.4%. In the case of `CC(C)C(C(=O)O)n1c(O)c(/C=C2/C=c3cc4c(cc3=NC2=O)OCO4)sc1=S` (stereo not given), the growth is reported as 105%. `CC(=O)Nc1ccc(-n2cnc3cc(-c4ccc(O)cc4)ccc32)cc1F` was tested, and the growth was -10.2% (active). For `Cn1cc(-c2nc(N)nnc2-c2c[nH]c3ccc(Br)cc23)c2cccnc21`, the growth was 5.1% (active). Compound `O=c1[nH]c2ccc(Cl)cc2cc1CSc1ccc(Nc2nccc(-c3ccc(Cl)cc3)n2)cc1` has a growth of 52.4%. `CCOC(=O)C1=C(N)N(c2ccccc2)C2=C(C(=O)CC(C)(C)C2)C1c1ccc([N+](=O)[O-])cc1` (stereo not given) showed a growth of 92.9%. `Cc1ccc2nc(SCc3ccccc3F)n(-c3ccccc3)c(=O)c2c1` showed a growth of 104%. Work on `COc1ccc(C(=O)CSc2nnc(-c3c[nH]c4ccccc34)n2-c2ccccc2)cc1` yielded a growth of 81.3%. With `COc1ccc(C(=O)/C=C/c2ccc(OC)c(OCc3ccccc3)c2)cc1OC` the growth was 2.91% (active). In the case of `Cc1oc(-c2ccccc2)nc1CN[C@@H]1C[C@@H]2C[C@H]([C@H]1C)C2(C)C`, the growth is reported as -23.7% (active). With `O=C(c1ccc([N+](=O)[O-])c([N+](=O)[O-])c1O)n1[nH]c(=O)c2ccccc2c1=O` the growth was 44.6%. `CC1=C(C(=O)Nc2ccccc2)C(c2cccc3ccccc23)n2c(nc3ccccc32)N1` (stereo not given) was tested, and the growth was 95%. In the case of `Cn1cc(-c2nnc(N)nc2-c2c[nH]c3ccc(F)cc23)c2cccnc21`, the growth is reported as 10.2%. Compound `CN1CCN(CCS(=O)(=O)Nc2cc(-c3ccc4ncnc(Nc5ccc(F)c(Cl)c5)c4c3)cnc2Cl)CC1` has a growth of 19.2%. `COc1ccc(C(=O)Nc2ccc(-c3ccc4c(c3)NC(=O)/C4=C\c3ccc[nH]3)cc2)cc1` gave a growth of 89.6%. `COc1cc(-c2ccc(/C=N/NC(=O)c3[nH]c4ccc(Br)cc4c3-c3ccccc3)o2)cc(OC)c1OC` gave a growth of 99.3%. For `Cc1cc(=O)oc2cc(OCC(O)CNN3C(=O)c4cccc5c(N6CCN(C)CC6)ccc(c45)C3=O)ccc12` (stereo not given), the growth was 113%. In the case of `COc1cc(C2CC(c3cc(OC)c(OC)c(OC)c3)=NN2C(C)=O)ccc1OCc1ccc(F)cc1` (stereo not given), the growth is reported as 37.3%. In the case of `COc1ccc(Nc2nc(N)n(Cc3cccc(Br)c3)n2)cc1`, the growth is reported as -11.4% (active). `CC(=O)NNc1ccc2nnc(-c3ccc(Br)cc3)n2n1` was tested, and the growth was 97.5%.
